# Experimental data published in PubChem BioAssay (NCATS).
# Inconclusive results are not listed. Unmarked numbers belong to inactive results. Activity calls are given as the source filed them. Calls come from the whole dose curve; as a rule, active = well fitted inhibition curve with a large enough effect; inconclusive = small, poorly fitted or top-dose-only effect; inactive = flat fitted curve, though single readings scatter.
# Assays:
# Assay in all cases: Cytotoxic Profiling of Annotated Libraries Using Quantitative High-Throughput Screening (AID 1296008); note: nearly all actives have a fitted effect of over 60% in size
# Settings in all cases: Five cell lines viability, CellTiter-Glo ATP luminescence, 48-72 h; max response: stronger effect = lower value
# [1] = tested on: HaCat
# In short: (§1)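 Compounds were pin-transferred onto cells and incubated 48 or 72 hr at 37 degree Celsius, 95% humidity. CellTiter-Glo was added, plates sat 10 min at room temperature, then ATP-coupled luminescence was imaged as the viability read-out.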
# [2] = tested on: KB-3-1
# In short: as §1
# [3] = tested on: HEK293
# In short: as §1
# [4] = tested on: NIH3T3
# In short: as §1
# % is set by controls: 0 for no effect and ±100 for the full control effect; potency is the fitted concentration of half-maximal effect.
smiles,measurement,setting,value
C[C@H]1CC[C@@]2(OC1)O[C@H]1CC3[C@@H]4CC[C@@H]5C[C@@H](O[C@@H]6O[C@H](CO)[C@@H](O[C@@H]7O[C@H](CO[C@@H]8OC[C@@H](O)[C@H](O)[C@H]8O)[C@@H](O[C@@H]8O[C@H](CO)[C@H](O)[C@H](O)[C@H]8O)[C@H](O)[C@H]7O)[C@H](O)[C@H]6O)CC[C@]5(C)C4CC[C@]3(C)[C@H]1[C@@H]2C (stereo partly drawn),max response,[1],-10.6%
same,outcome,[2],inactive
COc1cccc(OCCCN)c1-c1cc(Nc2cnc(C#N)cn2)n[nH]1,Potency,[3],0.0103 µM (active)
same,Potency,[4],0.0411 µM (active)
O=c1[nH]c2ccc(C#CCN3CCC(Cc4ccccc4)CC3)cc2[nH]1,max response,[1],0.764%
same,max response,[2],-17.6%
COc1ccc2[nH]c(=O)c3c(c2c1)OC(C)(C)C=C3,max response,[1],-2%
same,outcome,[2],inactive
Cc1sc2c(c1C)C(c1ccc(Cl)cc1)=N[C@@H](CC(=O)Nc1ccc(OCCOCCOCCOCCNc3cccc4c3C(=O)N(C3CCC(=O)NC3=O)C4=O)cc1)c1nnc(C)n1-2 (stereo partly drawn),Potency,[3],0.0447 µM (active)
same,max response,[4],-54%
C=C(NC(=O)C(=C)NC(=O)c1csc(C2=NC3c4csc(n4)C4NC(=O)c5csc(n5)C(C(C)(O)C(C)O)NC(=O)C5CSC(=N5)/C(=C/C)NC(=O)C(C(C)O)NC(=O)c5csc(n5)C3(CC2)NC(=O)C(C)NC(=O)C(=C)NC(=O)C(C)NC(=O)C(C(C)CC)NC2C=Cc3c(C(C)O)cc(nc3C2O)C(=O)OC4C)n1)C(N)=O (stereo not drawn),Potency,[3],1.16 µM (active)
same,Potency,[4],4.61 µM (active)
Nc1ncnc2c1c(-c1ccc(Cl)cc1)nn2-c1cccc(-c2cnnn2Cc2cccc(-c3ccccc3)c2)c1,max response,[1],-3.38%
same,max response,[2],-15.9%
Fc1ccc(-n2cc(CCCCN3CCC4(CC3)OCc3ccccc34)c3ccccc32)cc1,Potency,[3],18.4 µM (active)
same,Potency,[4],16.4 µM (active)
O=C(Nc1nc2cc(C(F)(F)F)cc(NC3CC3)n2n1)c1cccnc1,Potency,[1],4.61 µM (active)
same,Potency,[2],5.8 µM (active)
O=c1[nH]c2cccc(N3CCN(Cc4ccc(-c5ccccc5)cc4)CC3)c2o1,max response,[1],-18.1%
same,max response,[2],-24.1%
CC#C[C@@H](CC(=O)O)c1ccc(OCc2cccc(-c3ccc(C(F)(F)F)cc3)c2)cc1,max response,[1],-75.8%
same,max response,[2],-14.7%
CC[C@H](C(=O)Nc1ccccc1N1CCCC1)c1ccccc1,max response,[1],-11.1%
same,max response,[2],-2.95%
same,max response,[4],-0.387%
C=C(C)C(=O)O[C@H]1C[C@@](C)(O)C2(O)CCC(C)(/C=C3/OC(=O)C(COC)=C31)O2 (stereo partly drawn),Potency,[3],3.21 µM (active)
same,Potency,[4],10.1 µM (active)
O=C([C@@H]1CCCN(c2ccc3[nH]c(C4(n5cc(Cl)cn5)CC4)nc3n2)C1)N1CCCC1,max response,[1],-7.93%
same,max response,[2],-11.1%
same,max response,[4],-6.68%
O=C(NCCCCCCCCNC(=O)C(Cl)Cl)C(Cl)Cl,max response,[1],-4.24%
same,max response,[2],-9.66%
same,max response,[4],-14.9%
CC1=C(c2ccc(NC(=O)c3c(F)cccc3F)cc2)CN(c2nccs2)CC1,max response,[1],-2.64%
same,outcome,[2],inactive
same,max response,[4],-1.55%
O=S(=O)(Nc1ccccc1N1CCCCC1)c1ccc(Cl)s1,max response,[1],-19.5%
same,max response,[2],-15.2%
same,max response,[4],-6.22%
CC1CCC(=O)CC(SCC(O)C(=O)O)CCC(=O)O1 (stereo not drawn),max response,[1],-8.22%
same,max response,[2],-25.6%
same,max response,[4],-15.1%
CN(C)CCn1cc(-c2ccc(F)cc2)c(-n2cccc2)n1,max response,[1],4.28%
same,max response,[2],-2.07%
same,max response,[4],-6.89%
CN1CCN(S(=O)(=O)c2ccc(-c3cnc(N)c(C(=O)Nc4cccnc4)n3)cc2)CC1,max response,[1],-21.1%
same,max response,[2],3.5%
same,Potency,[4],0.632 µM (active)
C=C1/C(=C/C=C2\CCC[C@]3(C)[C@@H]([C@H](C)CC[C@@H](O)C(C)(C)O)CC[C@@H]23)C[C@@H](O)C[C@@H]1O,max response,[1],-0.344%
same,max response,[2],-22.3%
same,Potency,[4],0.0146 µM (active)
CCOC(=O)C1(CCOc2ccccc2)CCN(Cc2ccc(O)c(Cl)c2)CC1,max response,[1],0.37%
same,max response,[2],-15.3%
same,max response,[4],-16.4%
O=C1Cc2c([nH]c3ccc(Br)cc23)-c2ncccc2N1,max response,[1],2.65%
same,max response,[2],2.04%
same,outcome,[4],inactive
COc1cc2ncnc(Nc3cccc(I)c3)c2cc1OC,Potency,[1],4.61 µM (active)
same,Potency,[2],9.2 µM (active)
same,outcome,[4],inactive
COc1cc(F)c(F)c(Nc2ccc(I)cc2F)c1NS(=O)(=O)C1(CC(O)CO)CC1 (stereo not drawn),Potency,[1],14.6 µM (active)
same,max response,[2],-14.8%
same,Potency,[4],5.17 µM (active)
